The values that follow come from PubChem BioAssay (Tox21).

SMILES strings stand for the structures. Results filed as inconclusive are left out. A call without a number means that no potency is given here. Activity calls are given as the source filed them. The call rests on the fitted dose curve; in most records, active means well fitted cell-killing curve with a large enough effect in the repeat runs; inconclusive means weak or mixed curves, or effect the other way; inactive means flat fitted curve, though single readings scatter.

The nature of this assay: qHTS RealTime-Glo MT Cell Viability Assay in HepG2 cells - 0 hour (AID 1224889). Further: nearly all actives have a fitted effect of over 50% in size. The following applies: RealTime-Glo luminescence; series mostly up to 76.8 µM. The gist of the method:
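Real-time, nonlytic viability: 600 HepG2 cells/well mixed with NanoLuc enzyme plus prosubstrate; 5 h settle, compound (DMSO) added by pintool; luminescence monitored over 40 h at 37 C.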
For `O=c1oc2c(O)c(O)cc3c(=O)oc4c(O)c(O)cc1c4c23`, the activity change, negative = cytotoxicity is 0.919% [at 15.8 µM] (inactive).
`Cc1nnc(SCC2=C(C(=O)O)N3C(=O)[C@@H](NC(=O)Cn4cnnn4)[C@H]3SC2)s1`: the Potency entry was “inactive”.
`Cc1cc(S(=O)(=O)O)c(N)cc1Cl`: the Potency result is “inactive”.
On the same count and under the same terms, the value for `COc1cc(C)ccc1C(C)C` was “inactive”.
Take `Cc1ccsc1C(=CCCN1CCC[C@@H](C(=O)O)C1)c1sccc1C`: the Potency entry was “inactive”.
For the compound `C=CC1CO1` (stereo not drawn), the Potency entry is “inactive”.
The same measure, in the same setting: the entry for `CNCCC(Oc1ccccc1OC)c1ccccc1` (stereo not drawn) is “inactive”; for `FC(F)(F)C(F)(F)C(F)(F)C(F)(F)C(F)(F)C(F)(F)C(F)(F)C(F)(F)Br` it is “inactive”.
On the same count and under the same terms, the entry for `CCN(CC)C(=O)N(CC)CC` is “inactive”; for `CN(CC1(C)CCCO1)S(=O)(=O)c1ccc(Cl)c(S(N)(=O)=O)c1` (stereo not drawn) it is “inactive”; for `O=CCCc1ccccc1` it is “inactive”.
Same read-out and setting: the value for `CN1C(=O)CC(c2ccccc2)C1=O` (stereo not drawn) was “inactive”; that for `CCCN(CCC)C(=O)C(CCC(=O)O)NC(=O)c1ccccc1` (stereo not drawn) was “inactive”; that for `CC(=O)Nc1ccc(C)c(Cl)c1` was “inactive”.
On to `CCCCN1C[C@H](O)[C@@H](O)[C@H](O)[C@H]1CO`, for which the Potency result was “inactive”.
The same measure, in the same setting: the entry for `Cc1cccc(C)c1NC(=O)CN1CCCCCC1` is “inactive”.
Same read-out and setting: the value for `CO[C@@]1(NC(=O)CSCC#N)C(=O)N2C(C(=O)O)=C(CSc3nnnn3C)CS[C@@H]21` was “inactive”; that for `FC(F)(F)C(Cl)(Cl)Cl` was “inactive”; that for `CCC(=O)Nc1ccc(O)cc1` was “inactive”.
Same read-out and setting: the entry for `N#Cc1ccc(C(c2ccc(C#N)cc2)n2cncn2)cc1` is “inactive”; for `CCOc1ccc2nc(N)sc2c1` it is “inactive”; for `Cc1ccc([N+](=O)[O-])cc1Cl` it is “inactive”.
Turning to `CCCCCCC`, the Potency result is “inactive”.
